# In ChEMBL document CHEMBL3988442, “University of Dundee, Small-Polar-MMV Screening Library” (2021):
# Molecular target: AMP-activated protein kinase, AMPK (Homo sapiens) (UniProt P54646+O43741+P54619+Q9UGJ0+Q9Y478+Q13131+Q9UGI9)
# Assay: AMP-dependent Kinase enzyme assay. An in vitro enzyme assay that detects ADP turnover that is directly proportional to AMPK activity. This uses naive AMPK that is activated during the assay with MK-8722
# Type: functional
# Design: scale not given: direction of the effect not stated beside the values
# Settings: 30 µM
row,Structure (SMILES),Percent Effect [%]
1,O=C(NCCS(=O)(=O)N1CCN(c2ncccn2)CC1)c1ccccc1,-4.77
2,O=c1cc(N2CCNCC2)cnn1Cc1noc(C2CCCC2)n1,-1.96
3,CCC[C@@H]1CN(Cc2cnc3c(S(C)(=O)=O)cnn3c2)C[C@H]1N(C)C,-10.1
4,Cc1nn(C)c(C)c1S(=O)(=O)NCC1(C(N)=O)CCOCC1,0.589
5,COC(=O)c1sc(C(NC(=O)c2ccccc2)C2CC2)nc1C (stereo not given),-2.15
6,Cn1ncc2c1CCCC2NCc1ccc(OCc2cccnc2)cc1 (stereo not given),2.53
7,O=C1CN(C(=O)c2cc3ccc(Br)cc3[nH]2)CCN1,91
8,COc1ccc(CCNC(=O)c2ccc(=O)n(C)c2)c(Cl)c1,5.99
9,O=S(=O)(Cc1nc(C2CC2)no1)c1ccccc1F,1.42
10,CC(C)c1nnc(CN2CC(n3cccn3)Cc3ccccc32)o1 (stereo not given),-5.15
11,Cc1cc(N2CCCC(N(C)C)C2)n2nccc2n1 (stereo not given),1.81
12,O=C(c1cc(C2CC2)n[nH]1)N1C[C@H]2CC[C@](O)(c3ccccc3F)[C@H]2C1,16
13,CC(=O)N[C@H]1CCO[C@@H](c2cccc(NC(=O)c3ccc(=O)[nH]n3)c2)C1,14.1
14,CC(=O)NCCc1cc2nc(-c3ccncc3)ccn2n1,17.4
15,CN(Cc1cc(Br)c2c(c1)OCO2)Cc1cscn1,-9.1
16,CCn1nc(C)c(NC(=O)CN(C)C(C)c2ccon2)c1C (stereo not given),-1.21
17,CC(=O)Nc1ccc(CNC(=O)CNCc2sc(C)nc2C)cc1,3.71
18,CCN(CC)S(=O)(=O)N1CCCC(c2ncc3c(n2)CCN(C)C3)C1 (stereo not given),-4.24
19,CCC1(CC)CC(=O)N(CC(O)c2ccc(F)cc2)C1=O (stereo not given),8.69
20,Cc1nccn1CCCN1CCCC(c2nccn2C)C1 (stereo not given),-14.7
